Compound activity (PubChem BioAssay)
In the library only some 14% were active in any assay of this set; here they are far more common.
Pf growth 96h: P. falciparum growth inhibition at 96 hour, primary screen for plastid delayed-death inhibitors. 320,000 compounds, 6.9% hits. P. falciparum luciferase reporter growth, 96 h. Potency, µM (doses to about 28.7 µM), actives largely listed as inhibitors. AID 504834
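96 h incubation, 37 C, 5% CO2, of luciferase-reporter P. falciparum-infected RBCs (2% hematocrit, 0.05% parasitemia final) with test compounds; endpoint luminescence.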
Pf growth 48h: inhibits P. falciparum growth in the first generation, 48 h. 310,000 compounds, 5.9% hits. Potency, µM (doses to about 28.7 µM), most hits filed as inhibitors. P. falciparum luciferase growth in erythrocytes, 48 h
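Compounds are pin-transferred into medium, infected erythrocytes (2% hematocrit, 0.1% parasitemia final) are added, and plates sit one parasite generation at 37 C in 5% CO2. Detection reagent is then added and luminescence measured.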
HCV inh: HCV inhibition | 340,000 compounds, 3.4% hits | Potency, µM (highest dose often 41.8 µM), usual class: inhibitors | Huh7.5.1 HCVcc-Cre infection, luciferase reporter, 44 h | AID 651820
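Compounds are dispensed onto cells plated 4 h earlier at 1,000 per well, with HCVcc-Cre virus (about 0.5 moi) added next. Following 44 h of culture, luminescent signal is measured for 15 sec after 15 min with substrate at room temperature.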
HCMV inh: human cytomegalovirus inhibition; activity change, negative = inhibition, % at 57.5 µM; 410,000 compounds, 4.5% hits; AID 1259415; HFF cells, HCMV-luciferase reporter, 72 h; active compounds read low; in the data active = activity change below about -60%; inconclusive = no clear call, values can overlap the other calls; inactive = above about -39%
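After 16 h attachment at 37C, HFF cells received test compound and HCMV-luciferase (1 PFU/cell); reporter luminescence read 72 h later, data normalized against buffer-only and known inhibitor Salinomycin.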
Lassa entry inh: blocks Lassa virus binding to or entry into cells; Lassa virus pseudotype entry inhibition, cell reporter; Potency, µM (titrated, usually from 37.9 µM), actives largely listed as inhibitors; 300,000 compounds, 1.2% hits; AID 540256; calls by dose curve; tested in HEK293 cells; also: nearly all actives have a fitted effect of over 50% in size
MARV entry inh: Marburg virus entry inhibition | Marburg virus pseudotyped entry inhibition, cell reporter | Potency, µM (doses to about 37.8 µM), actives largely listed as inhibitors | 300,000 compounds, 1.8% hits | AID 540276; calls by dose curve; tested in HEK293 cells
A number is an active result. Unless noted, calls follow the shape of the dose curve; as a rule, active = well fitted inhibition curve with a large enough effect; inconclusive = small, poorly fitted or top-dose-only effect, or another doubt; inactive = no such curve, though single readings can be large or run the other way.

Screening O=c1c2cc(Br)ccc2[nH]c(=S)n1Cc1ccccn1 returned Pf growth 96h inconclusive, Pf growth 48h inactive, HCV inh inactive, HCMV inh inactive, Lassa entry inh inactive and MARV entry inh inactive.
For O=C(Nc1cc(F)ccc1F)N1C[C@H]2[C@@H](c3ccccc31)[C@H](CO)N2C(=O)c1ccccc1 the results were HCMV inh inactive.
For CCSc1ccc(-c2nn(-c3ccccc3)cc2/C=C(/C#N)C(=O)NCCCOC)cc1 the results were Pf growth 96h inconclusive, Pf growth 48h 1.85µM, HCV inh inactive, HCMV inh inactive, Lassa entry inh inactive and MARV entry inh inactive.
`Cc1ccc(OCc2nnc(SCc3cc(=O)[nH]c4ccccc34)n2-c2ccccc2)cc1` gave Pf growth 96h 5.86µM, Pf growth 48h inconclusive, HCV inh inactive, HCMV inh inactive, Lassa entry inh inconclusive and MARV entry inh inconclusive.
Screening Cc1cc(Cl)c(S(=O)(=O)N2CCN(c3ccccn3)CC2)cc1OCC(=O)NC1CCCCC1 returned Pf growth 96h inconclusive, Pf growth 48h 0.23µM, HCV inh 10µM and HCMV inh -77.
`CCc1ccc(S(=O)(=O)Nc2cccc(-c3ccc(N4CCOCC4)nn3)c2)cc1` gave HCMV inh inactive and Lassa entry inh inconclusive.
Screening Cc1ccc(C2NC(=S)NC3=C2C(=O)CCC3)cc1 (stereo not drawn) returned Pf growth 96h inconclusive, Pf growth 48h inconclusive, HCV inh inactive, HCMV inh inactive, Lassa entry inh inactive and MARV entry inh inactive.
COc1ccc(-c2csc(C3=C(O)CN(C(C)C)C3=N)n2)cc1OC was read as Pf growth 96h inconclusive, Pf growth 48h 10µM, HCV inh inconclusive, HCMV inh inactive, Lassa entry inh inconclusive and MARV entry inh inactive.
`Fc1ccc(Oc2nc(-c3ccccc3)nnc2C(F)(F)F)cc1` gave Pf growth 96h inactive, Pf growth 48h inactive, HCV inh inactive, HCMV inh inactive, Lassa entry inh inactive and MARV entry inh inactive.
For O=[N+]([O-])c1cc(S(=O)(=O)Oc2ccccc2)ccc1Cl the results were HCV inh inconclusive, HCMV inh -89, Lassa entry inh inconclusive and MARV entry inh inconclusive.
Screening CC(=O)c1ccc(NC(=O)c2cc(-c3ccc(C)s3)nc3ccccc23)cc1 returned HCMV inh inactive, Lassa entry inh inactive and MARV entry inh inconclusive.
CCOC(=O)CN(C(=O)CSc1nnc2c(n1)[nH]c1c(C)cc(C)cc12)c1ccccc1 was read as Pf growth 96h inconclusive, HCMV inh inactive and MARV entry inh inactive.
Screening CCn1c(CCc2ccccc2)n[nH]c1=S returned Pf growth 96h 10µM, Pf growth 48h inactive, HCV inh inactive, HCMV inh inactive, Lassa entry inh inconclusive and MARV entry inh inconclusive.
Screening CCOC(=O)N1CCN(CCC(=O)Nc2ccccc2OC)CC1 returned Pf growth 96h 13µM, Pf growth 48h inactive, HCV inh inactive, HCMV inh inactive, Lassa entry inh inactive and MARV entry inh inactive.
`COc1ccc(COc2cc(-c3cccc(OC)c3)nc3ccc(N)cc23)cc1` gave Pf growth 96h 5.9µM, Pf growth 48h 15µM, HCV inh inconclusive, HCMV inh -90, Lassa entry inh inconclusive and MARV entry inh inconclusive.
`O=C(c1ccccc1Br)N1CCCC(c2nc(-c3cccs3)no2)C1` (stereo not drawn) gave Pf growth 96h inactive, Pf growth 48h inactive, HCV inh inconclusive and HCMV inh -89.
Screening CCCCc1ccc(NC(=O)c2cc3c(=O)n4ccccc4nc3n2C)cc1 returned HCMV inh inconclusive and Lassa entry inh inactive.
`Cc1nc2cc(NC(=O)Nc3ccc(N4CCOCC4)cc3)ccc2n1C` gave Pf growth 48h inactive, HCV inh inactive, HCMV inh -63, Lassa entry inh inactive and MARV entry inh inactive.
Screening O=C(C(=O)N1CCOCC1)c1cn(CCCOc2ccccc2)c2ccccc12 returned Pf growth 96h inactive, Pf growth 48h inactive, HCV inh inactive, HCMV inh inactive, Lassa entry inh inactive and MARV entry inh inconclusive.
`Fc1ccccc1N1CCN(c2ncnc3c2nc2n3CCCC2)CC1` gave HCMV inh -63 and Lassa entry inh inactive.
`COc1cc(OC)c(NS(=O)(=O)c2ccc(Cl)c(C(=O)OC(C)C(=O)N3CCCC3)c2)cc1Cl` (stereo not drawn) gave Pf growth 96h inactive, Pf growth 48h inactive, HCV inh inconclusive, HCMV inh -64, Lassa entry inh inactive and MARV entry inh inconclusive.
COc1ccc(OC)c(N/C=C/C(=C(C#N)C#N)N(C)C)c1 was read as Pf growth 96h inconclusive, Pf growth 48h inconclusive, HCV inh inconclusive, HCMV inh -67.7, Lassa entry inh inactive and MARV entry inh inconclusive.
O=C(CN1CCN(C(=O)c2ccccc2)CC1)Nc1cc(S(=O)(=O)N2CCCC2)ccc1Cl was read as Pf growth 96h inconclusive, Pf growth 48h 10.4µM, HCV inh inconclusive and HCMV inh inactive.
For CCOc1cccc(C(=O)Nc2ccccc2C(=O)N2CCN(C)CC2)c1 the results were Pf growth 96h 4.7µM, Pf growth 48h inactive, HCV inh inactive, HCMV inh inactive, Lassa entry inh inactive and MARV entry inh inactive.
CCOC(=O)CC[C@H](NC(=O)Cn1cnc2c(SC)nc(N)nc21)C(=O)OCC was read as HCV inh inactive and HCMV inh inactive.
`CCOc1ccccc1CN(Cc1ccco1)S(=O)(=O)c1ccc(-n2cnnn2)c(OC)c1` gave Pf growth 48h 10.4µM, HCV inh inconclusive, HCMV inh -74.4, Lassa entry inh inconclusive and MARV entry inh inconclusive.
`Cc1cc[n+]2c3c(cccc13)CCC2` gave Pf growth 48h 3.7µM, HCV inh inactive, HCMV inh inactive, Lassa entry inh inactive and MARV entry inh inactive.
Screening COc1ccc(Cc2c(-c3ccc(F)cc3)nc3c(C)cc(Br)cn23)c(C)c1 returned HCMV inh inactive.
Screening COC1=CC2C(=O)C(C(c3ccccc3)C2C)C1(C)O (stereo not drawn) returned MARV entry inh inactive.
Screening Cc1cccc(N2CCN(CCCNC(=O)C3CCCN(c4ncnc5c4nc4n5CCCCC4)C3)CC2C)c1 (stereo not drawn) returned Pf growth 96h inconclusive, Pf growth 48h inconclusive, HCV inh inconclusive, HCMV inh inconclusive, Lassa entry inh inconclusive and MARV entry inh 11µM.
